Assay results published in PubChem BioAssay (NCI).
About 83,000 compounds went through this panel and 20% of them were active in at least one assay; those are over-represented in the sample as a whole.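 Assay: single dose, 48 h. Readout: percent growth (0 = no net growth; negative = cell death). Active: <10.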 Calls of active or inactive are those of the source.

Experiments:
Assay in all cases: NCI-60 one-dose screen, 48 h (100 = growth as untreated, 0 = no growth, -100 = all killed)
Conditions in all cases: 10 µM unless noted
SK-MEL-2 melanoma = test system: SK-MEL-2 melanoma
SN12C renal = test system: SN12C renal
UO-31 renal = test system: UO-31 renal
TK-10 renal = test system: TK-10 renal
ACHN renal = test system: ACHN renal
A498 renal = test system: A498 renal
CCRF-CEM leukemia = test system: CCRF-CEM leukemia
MOLT-4 leukemia = test system: MOLT-4 leukemia
CAKI-1 renal = test system: CAKI-1 renal

Measured: growth

COc1ccc(C2OCC(C)(C)CO2)cc1OC
inactive: SK-MEL-2 melanoma 106% | SN12C renal 98.5% | UO-31 renal 89.8% | TK-10 renal 109% | ACHN renal 107% | A498 renal 115% | CCRF-CEM leukemia 94.3% | MOLT-4 leukemia 100%

Cc1nc2cc(Nc3nc(Nc4ccc(F)cc4)nc(-c4ccc(Cl)cc4)n3)ccc2n1Cc1ccccc1
inactive: SK-MEL-2 melanoma 83.6% | SN12C renal 77.1% | UO-31 renal 44.5% | TK-10 renal 112% | ACHN renal 71.6% | A498 renal 70.3%
active: CCRF-CEM leukemia 3.88% | MOLT-4 leukemia 0.841%

COc1nc2c(cc1S(=O)(=O)c1ccccc1)CCc1c-2cnn1-c1cccc(Cl)c1
inactive: SK-MEL-2 melanoma 88.9% | SN12C renal 77.4% | TK-10 renal 94.2% | CAKI-1 renal 63.5% | A498 renal 54.6% | CCRF-CEM leukemia 70.4% | MOLT-4 leukemia 66.1%
active: UO-31 renal -15.6%

CCOC(=O)C(CC(c1ccccc1)N1CCCCC1)[N+](=O)[O-] (stereo unspecified)
inactive: SK-MEL-2 melanoma 88.5% | SN12C renal 76.9% | UO-31 renal 46.2% | TK-10 renal 112% | ACHN renal 72.6% | A498 renal 88.4% | CCRF-CEM leukemia 49.5% | MOLT-4 leukemia 63.7%

Oc1ccc(Cl)cc1CNc1nc2ccccc2[nH]1
inactive: SK-MEL-2 melanoma 87.1% | SN12C renal 61.1% | UO-31 renal 56% | TK-10 renal 88.2% | ACHN renal 57% | A498 renal 59.6%
active: CCRF-CEM leukemia -21.4% | MOLT-4 leukemia -25.1%

FC(F)(F)c1cc(CNc2ncc(Br)c(Cl)n2)cc(C(F)(F)F)c1
inactive: SK-MEL-2 melanoma 94% | SN12C renal 99.7% | UO-31 renal 83.3% | TK-10 renal 97.9% | ACHN renal 104% | A498 renal 96.7% | CCRF-CEM leukemia 83.2% | MOLT-4 leukemia 86%

COc1ccc(/C=C/C(=O)N2CCC(O)CC2)cc1OC1CCCC1
inactive: SK-MEL-2 melanoma 107% | SN12C renal 95% | UO-31 renal 87.8% | TK-10 renal 102% | ACHN renal 102% | MOLT-4 leukemia 97.6%

COc1ccc(/C=N/OCC(O)CNCc2ccccc2)cc1OC1CCCC1 (stereo unspecified)
inactive: SK-MEL-2 melanoma 115% | SN12C renal 99.9% | UO-31 renal 69.2% | TK-10 renal 103% | ACHN renal 99.6% | CAKI-1 renal 84% | CCRF-CEM leukemia 113% | MOLT-4 leukemia 101%

Cc1c(NCC(=O)Nc2nc3ccccc3[nH]2)c(=O)n(-c2ccccc2)n1C
inactive: SK-MEL-2 melanoma 104% | SN12C renal 99.4% | UO-31 renal 81.5% | TK-10 renal 117% | ACHN renal 97.3% | A498 renal 74% | CCRF-CEM leukemia 93.3% | MOLT-4 leukemia 104%

Cc1cccc2c(=O)c3c(sc12)c(NCCNCCO)nc1ccccc13
inactive: SK-MEL-2 melanoma 79.3% | SN12C renal 33.4% | UO-31 renal 29.6% | TK-10 renal 34.9% | CAKI-1 renal 22.1% | CCRF-CEM leukemia 13.7%
active: ACHN renal -19.2% | MOLT-4 leukemia -31.1%

CCOC(=O)c1[nH]c2cc(Cl)ccc2c1[C@@H](C(=O)NC(C)(C)C)N(CC)C(=O)CCCCC#Cc1cccc2c1CN(C1CCC(=O)NC1=O)C2=O (stereo partly specified)
active: SK-MEL-2 melanoma -13.2% | UO-31 renal 0.0319% | CAKI-1 renal 7.95%
inactive: SN12C renal 24.4% | TK-10 renal 34.3% | ACHN renal 13% | CCRF-CEM leukemia 13.7% | MOLT-4 leukemia 10.1%

Cc1ccc2c(N/N=C\c3ccco3)cc(C)nc2n1
active: CCRF-CEM leukemia 5.24%
inactive: SK-MEL-2 melanoma 114% | SN12C renal 77.2% | UO-31 renal 35.1% | TK-10 renal 93.8% | CAKI-1 renal 66% | A498 renal 50.3% | MOLT-4 leukemia 37%

O=C(c1cnn2c1NC(c1ccc(F)cc1)C2)N1CCCCC1 (stereo unspecified)
inactive: SK-MEL-2 melanoma 104% | SN12C renal 104% | UO-31 renal 89.8% | TK-10 renal 105% | ACHN renal 102% | CAKI-1 renal 93.4% | CCRF-CEM leukemia 105% | MOLT-4 leukemia 108%

CCCCCCCCCCCC(=O)[O][Sn]([CH2]CCC)([CH2]CCC)[CH2]CCC
active: SK-MEL-2 melanoma -90.5% | SN12C renal -93.5% | UO-31 renal -97.9% | ACHN renal -95.2% | A498 renal -86% | MOLT-4 leukemia -27%

c1ccc(-c2n(Cc3ccc4ccccc4c3)c3ccccc3[n+]2Cc2ccc3ccccc3c2)cc1
active: SK-MEL-2 melanoma -36.1% | SN12C renal -79.4% | UO-31 renal -79.7% | ACHN renal -4.48% | CAKI-1 renal -44.7% | A498 renal -40.6% | CCRF-CEM leukemia 2.6% | MOLT-4 leukemia -21.8%

Fc1c[c-]c(-c2ccccn2)c(F)c1.Fc1c[c-]c(-c2ccccn2)c(F)c1.[Cl][Pt+].[Cl][Pt+].c1ccc([PH+](C[PH+](c2ccccc2)c2ccccc2)c2ccccc2)cc1
inactive: UO-31 renal 75.9% | ACHN renal 89.3% | CAKI-1 renal 41.4% | A498 renal 21.6% | MOLT-4 leukemia 23.4%
active: SK-MEL-2 melanoma 8.6% | SN12C renal 5.5%

COc1cc(C(F)(F)F)ccc1-c1cc(-c2ccc(F)cc2)n[nH]1
inactive: SK-MEL-2 melanoma 118% | SN12C renal 85.2% | UO-31 renal 59.6% | ACHN renal 77% | CAKI-1 renal 78.4% | A498 renal 95.1% | CCRF-CEM leukemia 89.8% | MOLT-4 leukemia 91.2%
